{
  "source": "PubChem BioAssay (NCI)",
  "note": "This is part of a sample that, as a whole, favours compounds with a hit. Of some 79,000 tested, about 15% had one in any assay. Active and inactive are the calls of the source. No stated cut-off is given here; in the data, active means growth inhibition above about 70%; inactive means the rest.",
  "data": [
    {"test": "NCI Yeast Anticancer Drug Screen. Data for the rad52 strain (AID 147);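 further: 0% = growth of vehicle-treated control cultures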", "conditions": "S. cerevisiae rad52 mutant growth inhibition; at 3.7 µM; hits give high values", "method_in_brief": "(§1)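 DNA repair-defective yeast; compound exposure; growth scored against vehicle controls.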", "values": [
      {"compound": "Cc1cccc2c(C(O)CBr)cc(-c3ccc(Cl)cc3)nc12", "note": "(stereo not given)", "growth inhibition": "20% (inactive)"},
      {"compound": "CN(C)C[C@H]1CC[C@@H](CN(C)C)C1=O", "growth inhibition": "24% (inactive)"},
      {"compound": "CC1=C(SCCO)C(=O)c2ccccc2C1=O", "growth inhibition": "1% (inactive)"},
      {"compound": "COC(=O)CCNc1c2ccccc2nc2cccc([N+](=O)[O-])c12", "growth inhibition": "97% (active)"},
      {"compound": "CC(/C=C/c1ccc2c(c1)OCO2)[N+](=O)[O-]", "note": "(stereo not given)", "growth inhibition": "93% (active)"},
      {"compound": "COC(=O)C1=C(C)NC(C)=C(C(=O)OCCCN2CCC(c3ccccc3)(c3ccccc3)CC2)C1c1cccc([N+](=O)[O-])c1", "note": "(stereo not given)", "growth inhibition": "2% (inactive)"},
      {"compound": "CCOC(=O)c1cnc2c(C(F)(F)F)cccc2c1N=[N+]=[N-]", "growth inhibition": "2% (inactive)"},
      {"compound": "O=[N+]([O-])c1cc2no[n+]([O-])c2cc1N1CCCCC1", "growth inhibition": "65% (inactive)"},
      {"compound": "COC(=O)c1ccc(NCC2=CC(=O)C=CC2=O)cc1O", "growth inhibition": "34% (inactive)"},
      {"compound": "CCCCCCCCNC(=O)C1=C(C)NC(C)=C(C(=O)NCCCCCCCC)C1", "growth inhibition": "1% (inactive)"},
      {"compound": "S=C(Nc1ccc(Cl)c(Cl)c1)SCc1ccc2c(c1)OCO2", "growth inhibition": "54% (inactive)"},
      {"compound": "O=S(=O)(CCCl)c1ccccc1Cl", "growth inhibition": "1% (inactive)"},
      {"compound": "Nc1ccccc1CC(O)C(=O)O", "note": "(stereo not given)", "growth inhibition": "5% (inactive)"},
      {"compound": "CN(C)c1ccc(Sc2ccc3nc(N)nc(N)c3c2)cc1", "growth inhibition": "28% (inactive)"},
      {"compound": "CC(C)C1=CCC2C(=C1)CCC1C(C)(C(=O)O)CCCC21C", "note": "(stereo not given) (tested in a mixture with another compound)", "growth inhibition": "9% (inactive)"},
      {"compound": "Cc1ccc(S(=O)(=O)Oc2cc(Cl)c(Cl)cc2Cl)cc1", "growth inhibition": "4% (inactive)"},
      {"compound": "CSC(=S)Nc1cc(C)ccn1", "growth inhibition": "6% (inactive)"},
      {"compound": "CC(C)c1cc(C(C)C)c(O)c(C([O-])[O-])c1.CC(C)c1cc(C(C)C)c(O)c(C([O-])[O-])c1.CC(C)c1cc(C(C)C)c(O)c(C([OH2+])[OH2+])c1.CC(C)c1cc(C(C)C)c(O)c(C([OH2+])[OH2+])c1.[Cu+2].[Cu+2].[OH3+].[OH3+]", "growth inhibition": "12% (inactive)"},
      {"compound": "Cc1cc(I)ccc1N", "growth inhibition": "4% (inactive)"},
      {"compound": "CC(Br)C(=O)c1ccc2cc(Br)c3ccccc3c2c1", "note": "(stereo not given)", "growth inhibition": "-2% (inactive)"},
      {"compound": "O=C(Nc1ccccc1)OCCc1ccc(Cl)c(Cl)c1", "growth inhibition": "10% (inactive)"},
      {"compound": "O=Cc1cccc2ccc3ccccc3c12", "growth inhibition": "0% (inactive)"},
      {"compound": "O=[N+]([O-])CC(SCc1ccccc1)c1ccc2c(c1)OCO2", "note": "(stereo not given)", "growth inhibition": "34% (inactive)"},
      {"compound": "CC1(Cl)CC(O)C2(CC1Br)C1(C)OC1C1OC1(Br)C2(C)C", "note": "(stereo not given)", "growth inhibition": "19% (inactive)"},
      {"compound": "Cc1cc(O)cc(O)c1N=Nc1ccc([N+](=O)[O-])cc1", "growth inhibition": "12% (inactive)"},
      {"compound": "CCCCCCCCCCCCCC[N+](C)(CC(=O)[O-])Cc1ccccc1", "note": "(stereo not given)", "growth inhibition": "23% (inactive)"},
      {"compound": "CC1=NN(c2cccc(Cl)c2)C(=O)C1", "growth inhibition": "-33% (inactive)"},
      {"compound": "CC(=O)OCc1ccc(O)c(C=O)c1", "growth inhibition": "1% (inactive)"},
      {"compound": "Cc1ccc2ccc3cccc4ccc1c2c34", "growth inhibition": "0% (inactive)"},
      {"compound": "Cc1nc(-[n+]2nc(-c3ccncc3)nn2-c2ccccc2)sc1C", "growth inhibition": "-2% (inactive)"},
      {"compound": "C(CCSC1=NCCN1)CSC1=NCCN1", "note": "(tested in a mixture with another compound)", "growth inhibition": "39% (inactive)"},
      {"compound": "CCCCCCCCCCC(=O)Cl", "growth inhibition": "13% (inactive)"},
      {"compound": "COC1C=COC2(C)Oc3c(C)c(O)c4c(c3C2=O)/C(=N/C2CCC(O)OC2C)C=C(NC(=O)/C(C)=C\\C(=O)C2CC2C(O)C(C)C(O)C(C)C(OC(C)=O)C1C)C4=O", "note": "(stereo not given)", "growth inhibition": "-2% (inactive)"},
      {"compound": "S=c1[nH]nc(Nc2ccc(Cl)cc2)s1", "growth inhibition": "-9% (inactive)"},
      {"compound": "O=C1CSC(/C=C/c2ccccc2)N1c1ccc(-c2ccc(-n3c(-c4ccccc4)nc4ccccc4c3=O)cc2)cc1", "note": "(stereo not given)", "growth inhibition": "1% (inactive)"},
      {"compound": "O=C1C=CC(=O)N1c1ccc2c(c1)Cc1cc(NC(=O)C(F)(F)F)ccc1-2", "growth inhibition": "24% (inactive)"},
      {"compound": "Brc1ccc(-c2cc3c(cc2C2SCCS2)OCO3)cc1", "growth inhibition": "-21% (inactive)"},
      {"compound": "Oc1ccc2ccccc2c1C(c1ccc(Cl)cc1)c1c(O)ccc2ccccc12", "growth inhibition": "-23% (inactive)"},
      {"compound": "C[CH2][Sn]([CH2]C)([O]C(=O)C(OC(C)=O)c1ccccc1)[O]C(=O)C(OC(C)=O)c1ccccc1", "note": "(stereo not given)", "growth inhibition": "3% (inactive)"},
      {"compound": "Cc1ccc2ccc(O)cc2c1", "growth inhibition": "-35% (inactive)"}
    ]},
    {"test": "NCI Yeast Anticancer Drug Screen. Data for the rad52 strain (AID 147);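 further: 0% = growth of vehicle-treated control cultures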", "conditions": "S. cerevisiae rad52 mutant growth inhibition; at 11.0 µM; hits give high values", "method_in_brief": "as §1", "values": [
      {"compound": "Cc1cccc2c(C(O)CBr)cc(-c3ccc(Cl)cc3)nc12", "note": "(stereo not given)", "growth inhibition": "98% (active)"},
      {"compound": "CN(C)C[C@H]1CC[C@@H](CN(C)C)C1=O", "growth inhibition": "27% (inactive)"},
      {"compound": "CC1=C(SCCO)C(=O)c2ccccc2C1=O", "growth inhibition": "13% (inactive)"},
      {"compound": "COC(=O)CCNc1c2ccccc2nc2cccc([N+](=O)[O-])c12", "growth inhibition": "97% (active)"},
      {"compound": "CC(/C=C/c1ccc2c(c1)OCO2)[N+](=O)[O-]", "note": "(stereo not given)", "growth inhibition": "99% (active)"},
      {"compound": "COC(=O)C1=C(C)NC(C)=C(C(=O)OCCCN2CCC(c3ccccc3)(c3ccccc3)CC2)C1c1cccc([N+](=O)[O-])c1", "note": "(stereo not given)", "growth inhibition": "97% (active)"},
      {"compound": "CCOC(=O)c1cnc2c(C(F)(F)F)cccc2c1N=[N+]=[N-]", "growth inhibition": "2% (inactive)"},
      {"compound": "O=[N+]([O-])c1cc2no[n+]([O-])c2cc1N1CCCCC1", "growth inhibition": "98% (active)"},
      {"compound": "COC(=O)c1ccc(NCC2=CC(=O)C=CC2=O)cc1O", "growth inhibition": "80% (active)"},
      {"compound": "CCCCCCCCNC(=O)C1=C(C)NC(C)=C(C(=O)NCCCCCCCC)C1", "growth inhibition": "3% (inactive)"},
      {"compound": "S=C(Nc1ccc(Cl)c(Cl)c1)SCc1ccc2c(c1)OCO2", "growth inhibition": "99% (active)"},
      {"compound": "O=S(=O)(CCCl)c1ccccc1Cl", "growth inhibition": "42% (inactive)"},
      {"compound": "Nc1ccccc1CC(O)C(=O)O", "note": "(stereo not given)", "growth inhibition": "14% (inactive)"},
      {"compound": "CN(C)c1ccc(Sc2ccc3nc(N)nc(N)c3c2)cc1", "growth inhibition": "31% (inactive)"},
      {"compound": "CC(C)C1=CCC2C(=C1)CCC1C(C)(C(=O)O)CCCC21C", "note": "(stereo not given) (tested in a mixture with another compound)", "growth inhibition": "12% (inactive)"},
      {"compound": "Cc1ccc(S(=O)(=O)Oc2cc(Cl)c(Cl)cc2Cl)cc1", "growth inhibition": "9% (inactive)"},
      {"compound": "CSC(=S)Nc1cc(C)ccn1", "growth inhibition": "37% (inactive)"},
      {"compound": "CC(C)c1cc(C(C)C)c(O)c(C([O-])[O-])c1.CC(C)c1cc(C(C)C)c(O)c(C([O-])[O-])c1.CC(C)c1cc(C(C)C)c(O)c(C([OH2+])[OH2+])c1.CC(C)c1cc(C(C)C)c(O)c(C([OH2+])[OH2+])c1.[Cu+2].[Cu+2].[OH3+].[OH3+]", "growth inhibition": "26% (inactive)"},
      {"compound": "Cc1cc(I)ccc1N", "growth inhibition": "24% (inactive)"},
      {"compound": "CC(Br)C(=O)c1ccc2cc(Br)c3ccccc3c2c1", "note": "(stereo not given)", "growth inhibition": "-2% (inactive)"},
      {"compound": "O=C(Nc1ccccc1)OCCc1ccc(Cl)c(Cl)c1", "growth inhibition": "20% (inactive)"},
      {"compound": "O=Cc1cccc2ccc3ccccc3c12", "growth inhibition": "7% (inactive)"},
      {"compound": "O=[N+]([O-])CC(SCc1ccccc1)c1ccc2c(c1)OCO2", "note": "(stereo not given)", "growth inhibition": "92% (active)"},
      {"compound": "CC1(Cl)CC(O)C2(CC1Br)C1(C)OC1C1OC1(Br)C2(C)C", "note": "(stereo not given)", "growth inhibition": "31% (inactive)"},
      {"compound": "Cc1cc(O)cc(O)c1N=Nc1ccc([N+](=O)[O-])cc1", "growth inhibition": "11% (inactive)"},
      {"compound": "CCCCCCCCCCCCCC[N+](C)(CC(=O)[O-])Cc1ccccc1", "note": "(stereo not given)", "growth inhibition": "99% (active)"},
      {"compound": "CC1=NN(c2cccc(Cl)c2)C(=O)C1", "growth inhibition": "-22% (inactive)"},
      {"compound": "CC(=O)OCc1ccc(O)c(C=O)c1", "growth inhibition": "-10% (inactive)"},
      {"compound": "Cc1ccc2ccc3cccc4ccc1c2c34", "growth inhibition": "5% (inactive)"},
      {"compound": "Cc1nc(-[n+]2nc(-c3ccncc3)nn2-c2ccccc2)sc1C", "growth inhibition": "0% (inactive)"},
      {"compound": "C(CCSC1=NCCN1)CSC1=NCCN1", "note": "(tested in a mixture with another compound)", "growth inhibition": "79% (active)"},
      {"compound": "CCCCCCCCCCC(=O)Cl", "growth inhibition": "12% (inactive)"},
      {"compound": "COC1C=COC2(C)Oc3c(C)c(O)c4c(c3C2=O)/C(=N/C2CCC(O)OC2C)C=C(NC(=O)/C(C)=C\\C(=O)C2CC2C(O)C(C)C(O)C(C)C(OC(C)=O)C1C)C4=O", "note": "(stereo not given)", "growth inhibition": "-4% (inactive)"},
      {"compound": "S=c1[nH]nc(Nc2ccc(Cl)cc2)s1", "growth inhibition": "1% (inactive)"},
      {"compound": "O=C1CSC(/C=C/c2ccccc2)N1c1ccc(-c2ccc(-n3c(-c4ccccc4)nc4ccccc4c3=O)cc2)cc1", "note": "(stereo not given)", "growth inhibition": "4% (inactive)"},
      {"compound": "O=C1C=CC(=O)N1c1ccc2c(c1)Cc1cc(NC(=O)C(F)(F)F)ccc1-2", "growth inhibition": "42% (inactive)"},
      {"compound": "Brc1ccc(-c2cc3c(cc2C2SCCS2)OCO3)cc1", "growth inhibition": "-16% (inactive)"},
      {"compound": "Oc1ccc2ccccc2c1C(c1ccc(Cl)cc1)c1c(O)ccc2ccccc12", "growth inhibition": "-17% (inactive)"},
      {"compound": "C[CH2][Sn]([CH2]C)([O]C(=O)C(OC(C)=O)c1ccccc1)[O]C(=O)C(OC(C)=O)c1ccccc1", "note": "(stereo not given)", "growth inhibition": "15% (inactive)"},
      {"compound": "Cc1ccc2ccc(O)cc2c1", "growth inhibition": "-30% (inactive)"}
    ]}
  ]
}
